# Source: PubChem BioAssay AID1159580 (chemical genetic matrix, 2015)
# Among all 5,500 compounds or so, about 2,000 (36%) were called active. Roughly 18% stayed inconclusive and do not appear here. The list shows a part of the results. Values without a mark were called inactive. Rule as the data show it: active = normalized growth mostly below about 0.91 (no sharp cut-off); inconclusive = no clear call, values can overlap the other calls; inactive = mostly above about 0.92.
# Test: chemical genetic growth profiling, strain panel (AID 1159580);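 also: tested at 20 µM; growth read once vehicle control cultures reached saturation at 30 °C; 1 = growth at the plate median or of vehicle wells; lower values mean less growth of the strain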
# Settings: growth OD
# [1] = S. cerevisiae deletion strains, locus YGR078C, strain PAC10, stronger effect = lower value
# [2] = S. cerevisiae deletion strains, locus YJR075W, strain HOC1, stronger effect = lower value
# [3] = S. cerevisiae deletion strains, locus YMR307W, strain GAS1, stronger effect = lower value
# [4] = S. cerevisiae deletion strains, locus YNL153C, strain GIM3, stronger effect = lower value
# [5] = S. cerevisiae deletion strains, locus YAL040C, strain CLN3, stronger effect = lower value
# [6] = S. cerevisiae deletion strains, locus YER002W, strain NOP16, stronger effect = lower value
# [7] = S. cerevisiae deletion strains, locus YMR263W, strain SAP30, stronger effect = lower value
# [8] = S. cerevisiae deletion strains, locus YNL175C, strain NOP13, stronger effect = lower value
# [9] = S. cerevisiae deletion strains, locus YNL197C, strain WHI3, stronger effect = lower value
# [10] = S. cerevisiae deletion strains, locus YNL224C, strain SQS1, stronger effect = lower value
# [11] = S. cerevisiae deletion strains, locus YOR083W, strain WHI5 (second series), stronger effect = lower value
compound,measurement,setting,value
NC(=O)NCC(N)C(=O)O (stereo not given),normalized growth,"S. cerevisiae deletion strains, locus YBR021W, strain FUR4, stronger effect = lower value",1.06
same,normalized growth,"S. cerevisiae deletion strains, locus YBR229C, strain ROT2, stronger effect = lower value",1.01
same,normalized growth,"S. cerevisiae deletion strains, locus YCL029C, strain bik1, stronger effect = lower value",0.988
same,normalized growth,"S. cerevisiae deletion strains, locus YDL035C, strain GPR1, stronger effect = lower value",1.04
same,normalized growth,"S. cerevisiae deletion strains, locus YDL074C, strain BRE1, stronger effect = lower value",1.03
same,normalized growth,"S. cerevisiae deletion strains, locus YDL101C, strain DUN1, stronger effect = lower value",1.02
same,normalized growth,"S. cerevisiae deletion strains, locus YDL134C, strain PPH21, stronger effect = lower value",1.03
same,normalized growth,"S. cerevisiae deletion strains, locus YDL185W, strain tfp1, stronger effect = lower value",0.989
same,normalized growth,"S. cerevisiae deletion strains, locus YDL192W, strain arf1, stronger effect = lower value",1
same,normalized growth,"S. cerevisiae deletion strains, locus YDR101C, strain arx1, stronger effect = lower value",0.975
same,normalized growth,"S. cerevisiae deletion strains, locus YDR162C, strain NBP2, stronger effect = lower value",1.04
same,normalized growth,"S. cerevisiae deletion strains, locus YDR318W, strain mcm21, stronger effect = lower value",0.999
same,normalized growth,"S. cerevisiae deletion strains, locus YDR388W, stronger effect = lower value",0.983
same,normalized growth,"S. cerevisiae deletion strains, locus YDR502C, strain sam2, stronger effect = lower value",0.984
same,normalized growth,"S. cerevisiae deletion strains, locus YEL061C, strain CIN8, stronger effect = lower value",1.01
same,normalized growth,"S. cerevisiae deletion strains, locus YER110C, stronger effect = lower value",0.978
same,normalized growth,"S. cerevisiae deletion strains, locus YER155C, strain BEM2, stronger effect = lower value",1.01
same,normalized growth,"S. cerevisiae deletion strains, locus YER167W, strain BCK2, stronger effect = lower value",1.02
same,normalized growth,"S. cerevisiae deletion strains, locus YGL078C, strain dbp3, stronger effect = lower value",0.995
same,normalized growth,"S. cerevisiae deletion strains, locus YGL086W, strain mad1, stronger effect = lower value",0.994
same,normalized growth,"S. cerevisiae deletion strains, locus YGL248W, strain PDE1, stronger effect = lower value",1.02
same,normalized growth,[1],1.03
same,normalized growth,"S. cerevisiae deletion strains, locus YGR135W, strain pre9, stronger effect = lower value",0.995
same,normalized growth,"S. cerevisiae deletion strains, locus YGR252W, strain gcn5, stronger effect = lower value",0.987
same,normalized growth,"S. cerevisiae deletion strains, locus YHR030C, strain SLT2, stronger effect = lower value",1.01
same,normalized growth,"S. cerevisiae deletion strains, locus YHR079C, strain IRE1 (second series), stronger effect = lower value",0.983
same,normalized growth,"S. cerevisiae deletion strains, locus YHR094C, strain hxt1, stronger effect = lower value",0.975
same,normalized growth,"S. cerevisiae deletion strains, locus YHR129C, strain ARP1, stronger effect = lower value",1.02
same,normalized growth,"S. cerevisiae deletion strains, locus YHR200W, strain rpn10, stronger effect = lower value",0.986
same,normalized growth,"S. cerevisiae deletion strains, locus YIL066C, strain RNR3, stronger effect = lower value",1.03
same,normalized growth,"S. cerevisiae deletion strains, locus YIL073C, strain SPO22, stronger effect = lower value",1
same,normalized growth,"S. cerevisiae deletion strains, locus YIL125W, strain kgd1, stronger effect = lower value",0.991
same,normalized growth,"S. cerevisiae deletion strains, locus YIR030C, strain dcg1, stronger effect = lower value",0.996
same,normalized growth,"S. cerevisiae deletion strains, locus YJL095W, strain BCK1, stronger effect = lower value",1.03
same,normalized growth,"S. cerevisiae deletion strains, locus YJL134W, strain LCB3, stronger effect = lower value",1.01
same,normalized growth,"S. cerevisiae deletion strains, locus YJL168C, strain set2, stronger effect = lower value",0.989
same,normalized growth,"S. cerevisiae deletion strains, locus YJL187C, strain SWE1 (second series), stronger effect = lower value",1.02
same,normalized growth,"S. cerevisiae deletion strains, locus YJR043C, strain POL32, stronger effect = lower value",1.04
same,normalized growth,[2],1.02
same,normalized growth,"S. cerevisiae deletion strains, locus YKL009W, strain mrt4, stronger effect = lower value",1
same,normalized growth,"S. cerevisiae deletion strains, locus YKL068W, stronger effect = lower value",0.997
same,normalized growth,"S. cerevisiae deletion strains, locus YKL085W, strain MDH1 (second series), stronger effect = lower value",1.01
same,normalized growth,"S. cerevisiae deletion strains, locus YKL085W, strain MDH1, stronger effect = lower value",1.01
same,normalized growth,"S. cerevisiae deletion strains, locus YKL190W, strain CNB1, stronger effect = lower value",1.01
same,normalized growth,"S. cerevisiae deletion strains, locus YKR001C, strain vps1, stronger effect = lower value",0.989
same,normalized growth,"S. cerevisiae deletion strains, locus YLR039C, strain RIC1, stronger effect = lower value",1.08
same,normalized growth,"S. cerevisiae deletion strains, locus YLR058C, strain SHM2, stronger effect = lower value",1.02
same,normalized growth,"S. cerevisiae deletion strains, locus YLR102C, strain apc9, stronger effect = lower value",0.987
same,normalized growth,"S. cerevisiae deletion strains, locus YLR262C, strain YPT6, stronger effect = lower value",1.1
same,normalized growth,"S. cerevisiae deletion strains, locus YLR268W, strain sec22, stronger effect = lower value",0.983
same,normalized growth,"S. cerevisiae deletion strains, locus YLR330W, strain CHS5, stronger effect = lower value",1.01
same,normalized growth,"S. cerevisiae deletion strains, locus YLR342W, strain FKS1 (second series), stronger effect = lower value",1.03
same,normalized growth,"S. cerevisiae deletion strains, locus YLR371W, strain rom2, stronger effect = lower value",0.981
same,normalized growth,"S. cerevisiae deletion strains, locus YLR418C, strain cdc73, stronger effect = lower value",0.982
same,normalized growth,"S. cerevisiae deletion strains, locus YML016C, strain PPZ1, stronger effect = lower value",1.01
same,normalized growth,"S. cerevisiae deletion strains, locus YML032C, strain rad52, stronger effect = lower value",0.995
same,normalized growth,"S. cerevisiae deletion strains, locus YML124C, strain tub3, stronger effect = lower value",0.981
same,normalized growth,"S. cerevisiae deletion strains, locus YMR078C, strain ctf18, stronger effect = lower value",0.971
same,normalized growth,"S. cerevisiae deletion strains, locus YMR223W, strain ubp8, stronger effect = lower value",0.99
same,normalized growth,[3],1.14
same,normalized growth,"S. cerevisiae deletion strains, locus YNL067W, strain RPL9B, stronger effect = lower value",1.01
same,normalized growth,[4],1.01
same,normalized growth,"S. cerevisiae deletion strains, locus YNL233W, strain BNI4, stronger effect = lower value",1.03
same,normalized growth,"S. cerevisiae deletion strains, locus YNL250W, strain rad50, stronger effect = lower value",1.01
same,normalized growth,"S. cerevisiae deletion strains, locus YNL271C, strain bni1, stronger effect = lower value",0.982
same,normalized growth,"S. cerevisiae deletion strains, locus YNL298W, strain CLA4, stronger effect = lower value",0.994
same,normalized growth,"S. cerevisiae deletion strains, locus YNL307C, strain MCK1, stronger effect = lower value",0.991
same,normalized growth,"S. cerevisiae deletion strains, locus YNL322C, strain KRE1, stronger effect = lower value",1.01
same,normalized growth,"S. cerevisiae deletion strains, locus YNR052C, strain pop2, stronger effect = lower value",0.991
same,normalized growth,"S. cerevisiae deletion strains, locus YOL012C, strain htz1",0.762
same,normalized growth,"S. cerevisiae deletion strains, locus YOL147C, strain pex11, stronger effect = lower value",0.985
same,normalized growth,"S. cerevisiae deletion strains, locus YOR061W, strain CKA2, stronger effect = lower value",1.02
same,normalized growth,"S. cerevisiae deletion strains, locus YOR069W, strain VPS5, stronger effect = lower value",1.01
same,normalized growth,"S. cerevisiae deletion strains, locus YOR136W, strain idh2, stronger effect = lower value",0.985
same,normalized growth,"S. cerevisiae deletion strains, locus YOR144C, strain elg1, stronger effect = lower value",0.984
same,normalized growth,"S. cerevisiae deletion strains, locus YOR184W, strain ser1, stronger effect = lower value",0.989
same,normalized growth,"S. cerevisiae deletion strains, locus YOR316C, strain cot1, stronger effect = lower value",0.983
same,normalized growth,"S. cerevisiae deletion strains, locus YPR119W, strain clb2, stronger effect = lower value",0.987
same,normalized growth,"S. cerevisiae deletion strains, locus YPR141C, strain kar3, stronger effect = lower value",0.995
same,normalized growth,"S. cerevisiae deletion strains, locus YPR163C, strain tif3, stronger effect = lower value",0.985
same,normalized growth,"S. cerevisiae deletion strains, locus YPR167C, strain met16, stronger effect = lower value",0.989
same,normalized growth,"S. cerevisiae deletion strains, strain wtn01, stronger effect = lower value",0.989
same,normalized growth,"S. cerevisiae strains, strain wild type, stronger effect = lower value",1.02
CC(C)CN(C)c1nc(N)c(C(=O)N=C(N)N)nc1Cl,normalized growth,[5],0.968
same,normalized growth,"S. cerevisiae deletion strains, locus YCL061C, strain MRC1 (second series), stronger effect = lower value",0.963
same,normalized growth,[6],1.04
same,normalized growth,[1],0.99
same,normalized growth,[2],0.957
same,normalized growth,[7],0.986
same,normalized growth,[3],0.971
same,normalized growth,"S. cerevisiae deletion strains, locus YNL128W, strain TEP1, stronger effect = lower value",0.986
same,normalized growth,[4],0.855
same,normalized growth,[8],1.01
same,normalized growth,[9],1
same,normalized growth,[10],1.03
same,normalized growth,[11],0.866 (active)
CCN(c1nc(N)c(C(=O)N=C(N)N)nc1Cl)C(C)C,normalized growth,"S. cerevisiae deletion strains, locus YAL013W, strain DEP1, stronger effect = lower value",1
same,normalized growth,[5],1
same,normalized growth,"S. cerevisiae deletion strains, locus YDR363W, strain ESC2, stronger effect = lower value",0.989
same,normalized growth,[6],1.04
same,normalized growth,[7],1
same,normalized growth,[8],1.04
same,normalized growth,[9],1.02
same,normalized growth,[10],1.06
same,normalized growth,[11],1.02
